We go through 70 molecules from ChEMBL document CHEMBL4513216, “Probing the Open Global Health Chemical Diversity Library for Multistage-Active Starting Points for Next-Generation Antimalarials” (ACS Infect Dis, 2020).

Among all 69,000 compounds or so, about 8,600 (12%) showed an effect of 50% or more. This is one part of a sample in which strong results are shown more often than they occur.

The assay has as its system Plasmodium berghei. Description: Screen against P. berghei liver stage (PbLuc), transformed with Luciferase, at 10uM. The assay is classed as functional, HepG2. Particulars: tested at 10 uM.
In the case of `CN(Cc1ccccc1)C(=O)CS(=O)(=O)Cc1ccc(Cl)c(Cl)c1`, the INHIBITION came out at -35.7%. Regarding `Brc1ccc2[nH]c3c(c2c1)CCCC3c1nn[nH]n1` (stereo not given), the INHIBITION is 0.0996%. On to `c1ccc2nc(N3CCOC(Cn4cccn4)C3)cnc2c1` (stereo not given), for which the INHIBITION worked out at -34%. With `c1ccc(C(Cn2cnnc2)N2CCOCC2)nc1` (stereo not given), the INHIBITION is given as 70.4%. `Clc1ccc(CN2CCC3(CC2)CC(c2cccnc2)=NO3)cc1`: the INHIBITION was determined as 46.6%. Take `Cc1ccc(-c2nc(C(=O)N3CCN(C(=O)N(C)C)CC3)cs2)c(C)c1`: the INHIBITION worked out at -4.865%.

For `COc1ccccc1CC(C)CC(=O)N(C)Cc1cc(C)on1` (stereo not given), the INHIBITION was found to be 14.7%. Consider `COc1ccccc1CN1C[C@@H]2CN(Cc3cccnc3)CCO[C@@H]2C1`, for which the INHIBITION was found to be 20.1%. To `CN(C)Cc1cncc2c1CCN(Cc1cnn(C)c1)C2` belongs 59.8%; to `CC(=O)c1c(F)cccc1N1CCC(NS(=O)(=O)c2ccccc2)CC1`, 78%. `CC(C)C(Sc1nnc(NC2CC2)s1)C(=O)NCc1cccnc1` (stereo not given): the INHIBITION turned out to be -26.7%.

On to `CC(=O)Nc1ccc(CCC2(NC(=O)C3CCCO3)CCCCC2)cn1` (stereo not given), for which the INHIBITION was -1.16%. For `Cc1cccc(C(C)(C)NC(=O)CCS(C)(=O)=O)c1` the value was 51%; for `CCn1cc(CN2CCCN(C(=O)c3sccc3OC)CC2)cn1`, -34%. For `COc1ccncc1NCc1ccsc1` the value was 71.3%; for `COc1ncc(NCc2ccsc2)cc1C(N)=O`, 32.2%. For `Cc1cc(C(=O)NCC(C)C)nn1C` the value was 37.9%.

Turning to `N[C@H]1CN(S(=O)(=O)N2CCCC2)C[C@@H]1c1ccccc1`, the INHIBITION stood at 44.2%. To `COc1cc(C)c(-c2ccc(F)c3c2OC(CN)C3)cc1C` (stereo not given) belongs 55.1%; to `CCc1ncc(C(=O)N(C)C2Cc3ccccc3C2)cn1`, -98.6%; to `O=C(c1ccccn1)N1CCC(Oc2cccnc2)CC1`, -10.4%.

Consider `CCn1ccc(NS(=O)(=O)c2cccc(CSC)c2)n1`, for which the INHIBITION was -3.83%. For `CN(Cc1noc(C2CC2)n1)C1CCN(CCn2cc(C#N)cn2)C1` (stereo not given) the value was 37.4%; for `CCc1ncc2c(n1)CN(Cc1nc3c(F)cccc3[nH]1)CC2`, 52.8%.

For `Cn1cc(CN(Cc2ccccn2)Cc2ccccc2Cl)cn1`, the INHIBITION is recorded as -10.4%. For `Cc1cc(C(=O)NCc2cnn(C)c2C)nc(N2CCCCCC2)n1` the value was -7.53%; for `Cc1ccc(NC(C)(C)c2nnnn2-c2ccc(Cl)cc2)c(C)c1`, 81.1%. Take `COc1cc(N2C[C@@H]3COC[C@]3(COc3ccccn3)C2)ncn1`: the INHIBITION is reported as -6.3%. For `Cn1cc(CN2CCC3(CC2)NC(=O)CC3c2ccncc2)cn1` (stereo not given) the value was 14.6%; for `Cn1cc(NS(=O)(=O)c2ccc(OC(F)(F)F)cc2)ccc1=O`, 84.6%; for `Cc1nc2[nH]cnc(Nc3cnn(C)c3)c-2n1`, -10.6%. `Cc1ccc(OCC2CCCN(Cc3ccc(CO)o3)C2)cc1` (stereo not given): the INHIBITION stood at 22.3%.

For the molecule `CC1(C(=O)N2CCOCC2)CN(Cc2c[nH]cn2)CCO1` (stereo not given), the INHIBITION is 39.7%. To `COCC(=O)N1C[C@H]2CNC[C@@]2(C(=O)NCc2snnc2C)C1` belongs -21.8%; to `CCN1CCc2[nH]cnc2C12CCN(C(=O)CCCn1cncn1)CC2`, 36.3%.

Regarding `CN(Cc1ccsc1)C(=O)CN1CCCC(Cn2cncn2)C1` (stereo not given), the INHIBITION is reported as 17.5%. With `c1cncc(OCCNC2Cc3ccccc3C2)c1`, the INHIBITION is given as 39.7%.

Consider `O=C(NC1CC1)c1cc2c(nc1O)CC(c1cccs1)CC2=O` (stereo not given), for which the INHIBITION turned out to be 75.2%. For `COc1cccc(CC(=O)N2CCC(O)(C(F)(F)F)C2)c1` (stereo not given) the value was 49.1%.

As for `COc1ccc(CNc2ncc(-c3cc(C)no3)c(C(C)C)n2)cc1`, the INHIBITION is -5.71%. Take `CC(=O)N1CCCN(C(C(=O)O)c2ccccc2OC(F)(F)F)CC1` (stereo not given): the INHIBITION is 15.2%. For `COc1ccccc1OCC(=O)N1C[C@@H]2CN(C)CCO[C@@H]2C1`, the INHIBITION amounted to 55.6%. To `COCCN1C2(CCN(Cc3nccs3)C2)c2ccccc2S1(=O)=O` (stereo not given) belongs 14.8%; to `CC(C)=CCN1CCN(CCCOc2ccccc2)[C@H]2CS(=O)(=O)C[C@H]21`, -25.7%; to `O=C(C1CCCC1)N1C[C@@H]2CCN(c3cccnc3)C[C@@H]2C1`, 54.4%. For `CCOc1ccc2c(c1)CN(Cc1nc3c(cnn3C)c(=O)[nH]1)CC2` the value was 48.2%. For `O=C(NCC(F)F)c1ccc(S(=O)(=O)N2CCCC(O)C2)cc1` (stereo not given) the value was 37.3%; for `CC(C)c1nn(C)c(N(C)C)c1CNC1CCCCNC1=O` (stereo not given), -4.13%; for `CCC(=O)N1CCC(c2nc(C)c3c(n2)N(C)CCC3)CC1`, 34.1%. Take `c1cncc(OC[C@@]23CCC[C@@H]2CN(CC2CCOCC2)C3)c1`: the INHIBITION is recorded as 47.4%. Turning to `COc1ccc2cc(C(=O)NCCc3nc(C)no3)[nH]c2c1`, the INHIBITION is recorded as -1.79%. For `N#CCCn1cnc2c(Br)cccc2c1=O` the value was 33.6%.

Turning to `Cc1cc(C)n(CC2CN(c3cnc4ccccc4n3)CCO2)n1` (stereo not given), the INHIBITION was found to be 29.7%. To `O=C(NCc1ccco1)Nc1cccc(S(=O)(=O)C(F)F)c1` belongs 42.4%; to `Cc1nc(CN2CCC3(CCCN(Cc4cccnc4)C3)C2=O)cs1` (stereo not given), 36.2%; to `COC(=O)N1CCCN(Cn2nc(C)c(Br)c2C)CC1`, 13%. For `Cc1cc(C(=O)NCc2c(C)nn(C)c2C)nc(N2CCCC2)n1` the value was -31.4%.

On to `O=C1CC(c2cccs2)Cc2nc(O)c(C(=O)N3CCCC3)cc21` (stereo not given), for which the INHIBITION was -60.7%.

Turning to `CCCC(=O)NCCCn1ncc2c(C)cccc21`, the INHIBITION turned out to be 2.69%. For `N#CCCN(CCC#N)C(=O)CN(C1CC1)C1CCc2ccccc21` (stereo not given) the value was -40.5%; for `O=C(CCOc1cccc(F)c1)N1CCCC(n2cccn2)C1` (stereo not given), -18%; for `OCCN1CCCC(c2nccnc2Oc2ccc(F)cc2)C1` (stereo not given), 20.8%. For the molecule `NC(=O)CN(CC1CCOC1)C1CC1` (stereo not given), the INHIBITION stood at 9.16%. As for `Cc1nc(C)n(CC2CCCCN2Cc2cnc(C)s2)n1` (stereo not given), the INHIBITION is 30.6%. To `Cc1nc([C@@H]2C[C@@H]3CCN(C(=O)Cc4cccs4)C[C@H]3O2)no1` belongs 11.6%; to `CC1CN(C)CCN1C(=O)Nc1nc(-c2cccn2C)cs1` (stereo not given), 47%. For `O=S(=O)(C1CC1)N1CCn2c(Cn3cccn3)cnc2C1` the value was 41%; for `COc1ccc(NC(=O)N(CCO)Cc2ccsc2)c(OC)c1`, 5.85%; for `Cc1cccnc1CN1CC[C@H](Oc2cccc(F)c2)[C@@](C)(O)C1`, 75.3%.

As for `CCC(C)C(=O)Nc1ccc2oc(=O)n(CCN(C)C)c2c1` (stereo not given), the INHIBITION worked out at 56%.
